From PubChem BioAssay (Tox21)
Inconclusive results are not listed. Where a call stands in place of a potency, no number is given. Active and inactive are the calls of the source. Calls come from the whole dose curve; as a rule, active = well fitted activation curve with a large enough effect in the repeat runs; inconclusive = weak or mixed curves; inactive = flat fitted curve, though single readings scatter.

test: A CellTox Green Cytotoxicity Assay to monitor cytotoxicity in HepG2 cells - 32 hour (AID 1224883); details: CellTox Green fluorescence; series mostly up to 76.8 µM; note: nearly all actives have a fitted effect of over 50% in size
Excerpt: National Center for Advancing Translational Sciences [NCATS]
NIH Chemical Genomics Center [NCGC]
U.S. Environmental Protection Agency [EPA]
National Institutes of Environmental Health Sciences [NIEHS]
National Toxicology Program [NTP]
Cell-based models are critical for drug discovery. Determining the natural cytotoxic effects resulting from test compounds is an essential research activity. A CellTox Green Cytotoxicity Assay to monitor cytotoxicity in real time of continues cell culture during 40 hours of the compound treatment was used to screen Tox21 10K library compounds in HepG2 cells. CellTox Green Cytotoxicity Assay is a nonlytic, homogeneous, biofluorescent method to measure cytotoxicity in cell culture after experimental manipulation. The assay system uses a proprietary asymmetric cyanine dye that is excluded from viable cells but preferentially stains the dead cell's DNA. […] Viable cells produce no appreciable increases in fluorescence. Therefore, the fluorescence signal produced by the binding interaction with dead cell DNA is proportional to cytotoxicity.
The mixture of HepG2 cell suspension and reagents were dispensed at 600cells/6 ul/well in 1536-well tissue culture treated black solid bottom plates using a Multidrop dispenser. After the assay plates were incubated at a 37 C/5% CO2 incubator for 5 hours, 23 nL of compounds dissolved in DMSO, positive and negative controls was transferred to the assay plate by a pintool work station. The plates were incubated at 37 C for 40 hours. The fluorescence intensity were measured at 0h, 8h, 16h, 24h, 32h and 40h time points using ViewLux plate reader during compound treatment.

Row | SMILES | Potency
1 | Cc1ccccc1CO[C@@H]1C[C@@]2(C(C)C)CC[C@]1(C)O2 | inactive
2 | O=S(=O)(O)C(F)(F)C(F)(F)C(F)(F)C(F)(F)C(F)(F)C(F)(F)F | inactive
3 | CCC1(c2ccccc2)C(=O)N=C(O)NC1=O (stereo not given) | inactive
4 | O=C1OC(=O)C2C1C1(Cl)C(Cl)=C(Cl)C2(Cl)C1(Cl)Cl (stereo not given) | inactive
5 | COCC(=O)N(c1c(C)cccc1C)N1CCOC1=O | inactive
6 | CC(CCc1ccccc1)NC(C)C(O)c1ccc(O)cc1 (stereo not given) | inactive
7 | CNCC(=O)c1ccc(O)c(O)c1 | inactive
8 | O=C(CCCN1CCC(n2c(=O)[nH]c3ccccc32)CC1)c1ccc(F)cc1 | inactive
9 | CN1C[C@@H](NS(=O)(=O)N(C)C)C[C@@H]2c3cccc4c3c(cn4C)C[C@H]21 | inactive
10 | COc1cc(OC)nc(Oc2cccc(Oc3nc(OC)cc(OC)n3)c2C(=O)O)n1 | inactive
11 | C(CCOCC1CO1)COCC1CO1 (stereo not given) | inactive
12 | OC(c1ccc(F)cc1)(c1cncnc1)c1ccccc1Cl (stereo not given) | inactive
13 | CC(C)[N+](=O)[O-] | inactive
14 | CCCSP(=S)(OCC)Oc1ccc(Cl)cc1Cl (stereo not given) | inactive
15 | COc1cc(OC)nc(NC(=O)NS(=O)(=O)c2ncccc2OCC(F)(F)F)n1 | inactive
16 | CCCSC(=O)N(CCC)CCC | inactive
17 | CC1(C)COP(Oc2ccccc2)OC1 | inactive
18 | CCCSP(=O)(OCC)Oc1ccc(Br)cc1Cl (stereo not given) | inactive
19 | Fc1cc(Br)ccc1CBr | inactive
20 | O=CNC(N1CCN(C(NC=O)C(Cl)(Cl)Cl)CC1)C(Cl)(Cl)Cl (stereo not given) | inactive

Row | SMILES | Potency
21 | CCC/C(=N\OCC)C1=C(O)CC(CC(C)SCC)CC1=O (stereo not given) | inactive
22 | N#Cc1c(Cl)cccc1Cl | inactive
23 | CC1CCC(=O)O1 (stereo not given) | inactive
24 | CCCCC(=O)Cl | inactive
25 | CCS(=O)(=O)CCSP(=O)(OC)OC | inactive
26 | O=C(CCN1CC1)OCC(CO)(COC(=O)CCN1CC1)COC(=O)CCN1CC1 | inactive
27 | CCOP(=O)(N=C1SCCS1)OCC | inactive
28 | CC(Cl)(Cl)[N+](=O)[O-] | inactive
29 | Cc1nnc2n1-c1sc(CCC(=O)N3CCOCC3)cc1C(c1ccccc1Cl)=NC2 | inactive
30 | CC(C1CC1)C(O)(Cn1cncn1)c1ccc(Cl)cc1 (stereo not given) | inactive
31 | CCCCCCI | inactive
32 | CCCCOP(=O)(O)OCCCC | inactive
33 | CCCCOC(=O)c1ccccc1C(=O)O | inactive
34 | CC(C)(C)C(=O)C(Oc1ccc(Cl)cc1)n1cncn1 (stereo not given) | inactive
35 | CCC#N | inactive
36 | CC(C)(C)OC(=O)c1ncn2c1[C@@H]1CCCN1C(=O)c1c(Br)cccc1-2 | inactive
37 | Cc1ncc2n1-c1ccc(Cl)cc1C(c1ccccc1F)=NC2 | inactive
38 | [O]=[Cd] | inactive
39 | COC(=O)C(C)Oc1ccc(Oc2ccc(Cl)cc2Cl)cc1 (stereo not given) | inactive
40 | CC(Oc1ccc(Oc2ncc(C(F)(F)F)cc2Cl)cc1)C(=O)O (stereo not given) | inactive
